Assay results as given in PubChem BioAssay (NCATS).
Results filed as inconclusive are left out. Entries that show only a call come without a potency. Activity calls are given as the source filed them. Unless noted, calls follow the shape of the dose curve; as a rule, active = well fitted curve in the direction sought with a large enough effect; inconclusive = small, poorly fitted or top-dose-only effect, or another doubt; inactive = no such curve, though single readings can be large; an effect the other way counts as inactive or inconclusive.

Tests used:
[1] = target: D(1A) dopamine receptor (Homo sapiens) (UniProt P21728); experiment: HTS Assay for Allosteric Agonists of the Human D1 Dopamine Receptor: Primary Screen for Potentiators (AID 488982)
How it was run: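 Tetracycline-induced HEK293 Trex D1 cells with forced coupling to calcium, loaded with no-wash calcium dye; kinetic fluorescence read 180 s after compound addition for agonism, then a further 180 s after an EC20 dopamine challenge for potentiation.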

[2] = target: D(1A) dopamine receptor (Homo sapiens) (UniProt P21728); experiment: HTS Assay for Allosteric Agonists of the Human D1 Dopamine Receptor: Primary Screen for Antagonists (AID 488983);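 also: calcium flux response to an EC80 dopamine challenge measured with no-wash dye; nearly all actives have a fitted effect of over 65% in size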; also: potency is read from the fitted curve at half-maximal effect
How it was run: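 Calcium-flux read-out in inducible HEK293 T-REx cells expressing D1, dye-loaded 30–90 min at room temperature. Kinetic reads: 180 s after compound (agonist phase), then 180 s after an EC80 dopamine challenge.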

[3] = Validation screen for small molecules that induce genotoxicity in human embryonic kidney (HEK293T) cells expressing luciferase-tagged ELG1 (AID 493106)
How it was run: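 ELG1-luciferase reporter readout (ONE-Glo, 30 min, room temperature) after 16 hr compound treatment at 37 °C of HEK293T cells at 2,000 per well. Rising luminescence flags genotoxic stress.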

[4] = target: ATPase family AAA domain-containing protein 5 (Homo sapiens) (UniProt Q96QE3); experiment: Validation screen for small molecules that inhibit ELG1-dependent DNA repair in human embryonic kidney (HEK293T) cells expressing luciferase-tagged ELG1 (AID 493107);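 also: series mostly up to about 46 µM; inhibitors lower the ELG1-luciferase luminescence signal; nearly all actives have a fitted effect of over 70% in size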
Chain of ATPase family AAA domain-containing protein 5 (Homo sapiens) (Q96QE3 whole entry, looked up, the tested form may be a part): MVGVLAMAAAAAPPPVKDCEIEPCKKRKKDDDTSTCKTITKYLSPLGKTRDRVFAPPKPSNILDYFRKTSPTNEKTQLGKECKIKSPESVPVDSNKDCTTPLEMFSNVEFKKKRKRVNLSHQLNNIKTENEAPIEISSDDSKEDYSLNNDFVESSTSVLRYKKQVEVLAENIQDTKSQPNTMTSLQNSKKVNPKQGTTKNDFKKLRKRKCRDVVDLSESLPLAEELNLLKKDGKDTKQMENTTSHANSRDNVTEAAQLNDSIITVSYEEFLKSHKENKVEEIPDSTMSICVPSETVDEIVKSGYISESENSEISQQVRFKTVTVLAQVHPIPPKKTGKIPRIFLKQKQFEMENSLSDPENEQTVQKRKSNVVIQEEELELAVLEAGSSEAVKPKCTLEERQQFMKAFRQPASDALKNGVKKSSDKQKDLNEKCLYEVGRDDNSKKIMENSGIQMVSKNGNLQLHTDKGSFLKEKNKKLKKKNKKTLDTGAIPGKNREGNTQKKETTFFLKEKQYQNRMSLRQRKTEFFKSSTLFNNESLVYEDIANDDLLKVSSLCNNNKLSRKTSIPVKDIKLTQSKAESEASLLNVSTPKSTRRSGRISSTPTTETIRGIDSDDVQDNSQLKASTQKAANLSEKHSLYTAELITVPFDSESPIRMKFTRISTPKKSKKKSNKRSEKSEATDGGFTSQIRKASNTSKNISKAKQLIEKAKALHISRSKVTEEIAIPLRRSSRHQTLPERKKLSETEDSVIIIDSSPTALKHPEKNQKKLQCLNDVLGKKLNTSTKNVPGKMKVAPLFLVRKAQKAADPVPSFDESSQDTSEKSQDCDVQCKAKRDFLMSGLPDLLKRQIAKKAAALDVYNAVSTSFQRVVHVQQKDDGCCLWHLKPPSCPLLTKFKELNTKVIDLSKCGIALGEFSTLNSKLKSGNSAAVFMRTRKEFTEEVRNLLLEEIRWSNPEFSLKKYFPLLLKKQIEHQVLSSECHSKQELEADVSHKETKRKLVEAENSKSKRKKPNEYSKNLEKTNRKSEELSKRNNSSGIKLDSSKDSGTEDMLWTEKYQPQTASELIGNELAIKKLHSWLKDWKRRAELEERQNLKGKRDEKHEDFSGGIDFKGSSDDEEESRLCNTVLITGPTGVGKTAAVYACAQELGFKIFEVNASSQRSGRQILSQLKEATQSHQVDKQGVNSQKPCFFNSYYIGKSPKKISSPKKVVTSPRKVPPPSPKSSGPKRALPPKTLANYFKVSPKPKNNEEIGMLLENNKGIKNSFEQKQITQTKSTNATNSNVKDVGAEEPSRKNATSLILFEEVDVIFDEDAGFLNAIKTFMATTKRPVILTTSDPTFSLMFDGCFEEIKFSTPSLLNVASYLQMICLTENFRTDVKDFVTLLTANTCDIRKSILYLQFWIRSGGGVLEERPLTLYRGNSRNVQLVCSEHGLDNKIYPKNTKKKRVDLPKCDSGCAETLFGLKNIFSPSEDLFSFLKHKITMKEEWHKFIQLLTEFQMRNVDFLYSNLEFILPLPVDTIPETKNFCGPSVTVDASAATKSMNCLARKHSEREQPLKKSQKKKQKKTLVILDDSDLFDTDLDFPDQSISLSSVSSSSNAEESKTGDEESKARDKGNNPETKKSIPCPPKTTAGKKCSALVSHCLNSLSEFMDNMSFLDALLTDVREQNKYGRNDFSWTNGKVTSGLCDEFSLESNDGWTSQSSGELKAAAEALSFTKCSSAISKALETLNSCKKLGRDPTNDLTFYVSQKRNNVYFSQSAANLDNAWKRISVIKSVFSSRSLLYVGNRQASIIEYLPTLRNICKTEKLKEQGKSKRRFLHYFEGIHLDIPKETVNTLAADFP
How it was run: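 Luciferase read-out, ONE-Glo, 30 min at room temperature, follows 16 h co-exposure at 37 C of compound and the DNA-damaging agent 5-fluorouridine. Cells: HEK293T with ELG1-luciferase fusion, 2,000 per well, DMSO as vehicle.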

[5] = target: Thyrotropin-releasing hormone receptor (Homo sapiens) (UniProt P34981); experiment: qHTS for Small Molecule Agonists and Allosteric Enhancers of Human TRH Receptor: Validation Screen for Agonists (AID 493127;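 active = calcium activation more than 3 SD above the typical response in the agonist read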;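 also: intracellular calcium rise by fluo-8 fluorescence before TRH EC20 addition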); settings: TRH receptor agonist cell assay; at 2 µM; stronger effect = higher value
How it was run: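 Compound-evoked intracellular calcium release in fluo-8-loaded TRHR cells, read kinetically on FDSS (Ex 480/Em 530, 1 s/cycle) after 23 nL pintool transfer. Agonist phase preceded 10 nM TRH EC20 addition.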

[6] = Nrf2 qHTS screen for inhibitors: Validation (AID 493153; active = well fitted inhibition curve with a large enough effect in the main read-out, with a control signal flat, not every such curve was filed as active); settings: Potency: luciferase luminescence; viability change: measured here: cytotoxicity max response
How it was run: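 Concentration-response on A549 ARE_Fluc reporter cells exposed 18-24 h at 37 C, 5% CO2. Cytotoxicity read first by CellTiter-Fluor fluorescence (Ex 405/Em 525), then Nrf2 inhibition by BugLite luminescence after 15 min.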

[7] = qHTS for Inhibitors of Cell Surface uPA Generation: Validation Assay (AID 493164);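 also: RAW 264.7 macrophage cells exposed to compound for 18 h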
How it was run: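 ATP-Lite luminescence read-out: ATP remains high when uPA activity-dependent LF translocation into the cytoplasm is blocked. RAW 264.7 cells, 18 h compound exposure at 37 C; 7-point titration, 2.45 nM to 38.3 uM final.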

[8] = target: Galactokinase (Homo sapiens) (UniProt P51570); experiment: qHTS Validation Assay for Inhibitors of Human Galactokinase (GALK) (AID 493189)
How it was run: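 GALK (5 nM) with 35 uM ATP and 100 uM galactose in HEPES pH8.0, MgCl2, NaCl, DTT, BSA; 1 h at room temperature. Residual ATP read by Kinase-Glo Plus luminescence after 10 min.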

[9] = Validation screen for small molecules that induce DNA re-replication in SW480 colon adenocarcinoma cells (AID 504364)
How it was run: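 Image-based DNA content read-out: Hoechst stain 40 min, total nuclear fluorescence intensity (ex 405 nm, em 500-530 nm) after 48 h compound exposure of 250 SW480 cells/well at 37 C, 5% CO2, versus DMSO vehicle.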

[10] = target: Peptidyl-prolyl cis-trans isomerase NIMA-interacting 1 (Homo sapiens) (UniProt Q13526); experiment: qHTS Validation Assay to Find Inhibitors of Pin1 (AID 504536; active = well fitted inhibition curve with a large enough effect in the polarisation, with a control signal flat, not every such curve was filed as active; the % refers to the polarisation)
Chain of Peptidyl-prolyl cis-trans isomerase NIMA-interacting 1 (Homo sapiens) (Q13526 whole entry, looked up): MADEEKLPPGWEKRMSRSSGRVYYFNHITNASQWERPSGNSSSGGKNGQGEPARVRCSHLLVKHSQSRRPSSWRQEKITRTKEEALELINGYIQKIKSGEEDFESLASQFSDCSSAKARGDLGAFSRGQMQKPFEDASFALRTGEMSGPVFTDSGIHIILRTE
How it was run: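 Fluorescence polarization competition: compounds (titration) displace HiFluor-488-labeled Pin1-1b peptide from Pin1 (0.3 uM final) in pH 7.5 HEPES buffer with DTT, 10 min at room temperature; %Activity normalized to no-enzyme wells, curves fitted.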

[11] = target: Phosphoglycerate kinase, glycosomal (Trypanosoma brucei brucei) (UniProt P07378); experiment: qHTS Validation Assay to Find Inhibitors of Phosphoglycerate Kinase (AID 504547)
Chain of Phosphoglycerate kinase, glycosomal (Trypanosoma brucei brucei) (P07378 whole entry, looked up): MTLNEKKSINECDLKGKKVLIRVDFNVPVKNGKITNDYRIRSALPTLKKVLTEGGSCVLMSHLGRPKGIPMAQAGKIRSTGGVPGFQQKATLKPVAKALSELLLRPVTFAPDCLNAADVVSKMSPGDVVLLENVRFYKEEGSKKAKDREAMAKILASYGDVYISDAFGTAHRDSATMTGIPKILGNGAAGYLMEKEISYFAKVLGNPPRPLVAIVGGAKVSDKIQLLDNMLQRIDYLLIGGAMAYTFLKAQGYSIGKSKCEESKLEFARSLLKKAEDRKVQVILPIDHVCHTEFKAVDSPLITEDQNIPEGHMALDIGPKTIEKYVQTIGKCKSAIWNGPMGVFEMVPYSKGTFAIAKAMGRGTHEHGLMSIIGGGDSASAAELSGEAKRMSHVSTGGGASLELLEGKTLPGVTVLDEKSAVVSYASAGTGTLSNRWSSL
How it was run: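 Compounds are pinned into the substrate/PGK mixture, and GAPDH (100nM final) is added to start the reaction by producing 1,3-BPG. After 60 minutes at room temperature, Kinase-Glo Plus is added and luminescence is measured 10 minutes later.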

[12] = target: phosphoglycerate mutase (Leishmania major) (UniProt Q4Q090); experiment: qHTS Validation Assay to Find Inhibitors of Phosphoglycerate Mutase (AID 504548); also: series mostly up to about 58 µM
Chain of phosphoglycerate mutase (Leishmania major) (Q4Q090 1-553): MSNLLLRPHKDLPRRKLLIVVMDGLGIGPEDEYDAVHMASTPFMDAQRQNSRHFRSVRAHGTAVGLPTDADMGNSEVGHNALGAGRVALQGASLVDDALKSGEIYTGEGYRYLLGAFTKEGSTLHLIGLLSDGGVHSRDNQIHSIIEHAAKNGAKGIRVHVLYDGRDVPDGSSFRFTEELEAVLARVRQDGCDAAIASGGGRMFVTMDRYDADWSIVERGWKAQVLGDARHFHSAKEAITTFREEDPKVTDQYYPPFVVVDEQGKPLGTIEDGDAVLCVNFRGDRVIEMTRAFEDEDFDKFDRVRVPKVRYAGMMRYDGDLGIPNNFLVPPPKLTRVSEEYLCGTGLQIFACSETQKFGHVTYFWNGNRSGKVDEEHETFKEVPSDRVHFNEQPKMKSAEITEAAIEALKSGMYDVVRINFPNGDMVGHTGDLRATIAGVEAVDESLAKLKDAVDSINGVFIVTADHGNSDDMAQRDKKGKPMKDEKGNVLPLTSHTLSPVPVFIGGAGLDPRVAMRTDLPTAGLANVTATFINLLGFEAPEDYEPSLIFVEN
How it was run: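 Luminescent end-point read-out via Kinase-GloPlus after a 10-minute development. Reaction: 1.25nM Leishmania major PGAM with substrate and compound, 45 minutes at room temperature in TEA buffer (pH 7.6) with MgCl2 and Tween-20.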

[13] = target: Ubiquitin carboxyl-terminal hydrolase 1 (Homo sapiens) (UniProt O94782); experiment: Inhibitors of USP1/UAF1: Pilot qHTS (AID 504865);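 also: rhodamine fluorescence freed from ubiquitin-rhodamine substrate followed over time; top concentration of the series differs between compounds; nearly all actives have a fitted effect of over 35% in size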
Chain of Ubiquitin carboxyl-terminal hydrolase 1 (Homo sapiens) (O94782 whole entry, looked up): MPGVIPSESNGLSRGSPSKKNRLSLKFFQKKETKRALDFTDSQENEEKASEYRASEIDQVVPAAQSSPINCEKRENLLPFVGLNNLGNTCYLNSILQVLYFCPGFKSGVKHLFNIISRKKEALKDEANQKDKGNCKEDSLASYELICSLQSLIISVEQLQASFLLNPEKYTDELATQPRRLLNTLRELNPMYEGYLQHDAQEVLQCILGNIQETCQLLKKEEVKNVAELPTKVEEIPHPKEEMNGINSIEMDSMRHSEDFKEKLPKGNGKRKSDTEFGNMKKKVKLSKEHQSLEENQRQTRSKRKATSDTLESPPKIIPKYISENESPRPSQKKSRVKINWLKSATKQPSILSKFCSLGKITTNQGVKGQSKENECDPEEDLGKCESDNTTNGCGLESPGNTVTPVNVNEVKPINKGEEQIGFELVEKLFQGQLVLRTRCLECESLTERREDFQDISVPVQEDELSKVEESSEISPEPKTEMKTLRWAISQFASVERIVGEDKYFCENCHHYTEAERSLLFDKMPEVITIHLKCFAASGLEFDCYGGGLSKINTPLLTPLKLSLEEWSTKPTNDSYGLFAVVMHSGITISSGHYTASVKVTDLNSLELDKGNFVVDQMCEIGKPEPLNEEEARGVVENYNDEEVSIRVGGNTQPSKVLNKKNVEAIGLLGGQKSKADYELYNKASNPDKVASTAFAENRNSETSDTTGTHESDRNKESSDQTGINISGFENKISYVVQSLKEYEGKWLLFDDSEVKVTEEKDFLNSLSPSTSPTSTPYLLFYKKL
How it was run: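 USP1/UAF1 complex (1nM) preincubated with compound 15 min at room temperature, then Ub-Rho substrate (150nM final) added. Fluorescence read kinetically at 480/540 nm, 6 reads every 60 seconds. Buffer: 50mM HEPES pH 7.8, 0.5mM EDTA, 0.1 mg/ml BSA, 1mM TCEP, 0.01% Tween-20.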

[14] = qHTS for Inhibitors of ATXN expression: Validation of Cytotoxic Assay (AID 588349)
How it was run: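 Cytotoxicity counter-screen: ATP-based luminescent viability (CellTiter Glo) after 72 hr exposure of HEK293 cells to a compound titration at 37 degrees C.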

[15] = qHTS for Inhibitors of ATXN expression: Validation (AID 588378); also: series mostly up to about 57 µM; nearly all actives have a fitted effect of over 75% in size
How it was run: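 Luminescence from an ATXN2-FFLuc reporter in HEK293 cells served as read-out after 24 h compound treatment at 37 degrees C; CellTiter-Fluor fluorescence was recorded first to assess viability.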

[16] = target: ATP-dependent 6-phosphofructokinase (Trypanosoma brucei brucei) (UniProt O15648); experiment: qHTS Assay to Find Inhibitors of T. brucei phosphofructokinase: hit validation (AID 492961);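 also: luminescence reports ADP formed as PFK phosphorylates fructose-6-phosphate with ATP; series mostly up to about 51 µM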
How it was run: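 Compounds titrated; %activity normalized to 0x and 1x enzyme controls, curve-fitted. Readout: ADP-Glo luminescence after 45 min room-temperature reaction of 1.25 nM PFK, 0.1 mM ATP, 0.5 mM F6P, pH 8.0.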

[17] = target: Estrogen receptor (Homo sapiens) (UniProt P03372); experiment: qHTS assay for small molecule antagonists of estrogen receptor alpha signaling (AID 588513; active = well fitted curve in the direction sought with a large enough effect in the signal ratio, with a control signal flat, not every such curve was filed as active; the % refers to the signal ratio)
Chain of Estrogen receptor (Homo sapiens) (P03372 whole entry, looked up): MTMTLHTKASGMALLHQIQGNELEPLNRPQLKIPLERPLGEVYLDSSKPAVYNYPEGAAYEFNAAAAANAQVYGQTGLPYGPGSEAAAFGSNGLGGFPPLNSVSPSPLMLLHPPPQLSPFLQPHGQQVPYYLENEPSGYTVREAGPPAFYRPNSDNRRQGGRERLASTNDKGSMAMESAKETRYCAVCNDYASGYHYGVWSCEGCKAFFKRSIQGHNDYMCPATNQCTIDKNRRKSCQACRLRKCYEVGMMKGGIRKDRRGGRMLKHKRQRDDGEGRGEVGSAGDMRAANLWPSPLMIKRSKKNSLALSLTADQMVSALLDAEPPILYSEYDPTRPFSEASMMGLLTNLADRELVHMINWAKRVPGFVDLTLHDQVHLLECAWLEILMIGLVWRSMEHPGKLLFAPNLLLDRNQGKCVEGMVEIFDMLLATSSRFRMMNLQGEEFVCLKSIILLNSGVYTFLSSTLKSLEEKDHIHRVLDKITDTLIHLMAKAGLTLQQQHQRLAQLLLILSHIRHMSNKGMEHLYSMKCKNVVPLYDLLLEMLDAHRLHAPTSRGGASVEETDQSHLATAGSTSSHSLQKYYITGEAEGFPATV
How it was run: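 ER-alpha-UAS-bla GripTite HEK 293 cells in medium with 2% charcoal/dextran-treated FBS were preincubated 4 h at 37 C, dosed with compound (1:2 titration), stimulated with 0.5nM 17-beta-estradiol for 18 h, then read by CCF4 beta-lactamase fluorescence.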

[18] = target: Estrogen receptor (Homo sapiens) (UniProt P03372); experiment: qHTS assay for small molecule agonists of estrogen receptor alpha signaling (AID 588514; calls by dose curve; also: nearly all actives have a fitted effect of over 70% in size)
How it was run: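 EC50 and efficacy came from Hill fits of beta-lactamase reporter signal (CCF4 dye, 2 h at room temperature) scaled between DMSO and 20 nM 17-beta-estradiol. Agonist mode: HEK293 ER-alpha-UAS-bla cells in charcoal/dextran-stripped serum medium, 18 h compound exposure at 37 C.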

[19] = target: DNA dC->dU-editing enzyme APOBEC-3G (Homo sapiens) (UniProt Q9HC16); experiment: qHTS for inhibitors of Vif-A3G interactions: Validation (AID 588379)
Chain of DNA dC->dU-editing enzyme APOBEC-3G (Homo sapiens) (Q9HC16 whole entry, looked up): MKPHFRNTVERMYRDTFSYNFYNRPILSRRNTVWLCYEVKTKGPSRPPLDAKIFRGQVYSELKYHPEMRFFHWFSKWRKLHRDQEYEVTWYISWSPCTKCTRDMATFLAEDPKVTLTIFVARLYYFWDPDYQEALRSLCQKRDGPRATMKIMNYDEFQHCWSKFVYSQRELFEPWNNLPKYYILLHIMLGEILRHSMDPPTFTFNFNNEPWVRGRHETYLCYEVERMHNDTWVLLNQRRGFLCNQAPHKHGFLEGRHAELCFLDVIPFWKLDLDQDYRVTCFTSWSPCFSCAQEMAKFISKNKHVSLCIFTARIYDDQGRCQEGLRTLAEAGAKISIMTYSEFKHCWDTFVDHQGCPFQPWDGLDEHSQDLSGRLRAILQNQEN
How it was run: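 Yellow fluorescence (Ex 488, Em 500-530) of Vif-coexpressing HeLa A3G-eYFP cells, scanned by Acumen cytometer, reports blocked A3G degradation. Cells plated at 700/well overnight at 37 deg C before compound addition, then a further overnight compound incubation at 37 deg C.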

Row | SMILES | Potency [1] | Potency [2] | Potency [3] | Potency [4] | activation [5] | Potency [6] | viability change [6] | outcome [7] | outcome [8] | outcome [9] | outcome [10] | outcome [11] | outcome [12] | Potency [13] | Potency [14] | Potency [15] | outcome [16] | outcome [17] | Potency [18] | outcome [19]
1 | CCCCNC(=O)NS(=O)(=O)c1ccc(C)cc1 | inactive | inactive | inactive | inactive | 1.25% (inactive) | inactive | -5.96% | inactive | inactive | inactive | inactive | inactive | inactive | inactive | inactive | inactive |  |  |  | 
2 | CCCN(CCC)C(=O)C(CCC(=O)O)NC(=O)c1ccccc1 (configuration not stated) | inactive | inactive |  | inactive | 1.56% (inactive) | inactive | -16.1% | inactive | inactive | inactive | inactive |  | inactive | inactive |  | inactive |  |  |  | 
3 | CCn1ccnc1CC1COc2ccccc2O1 (configuration not stated) | inactive | inactive | inactive |  | 1.56% (inactive) | inactive | -1.46% | inactive | inactive | inactive | inactive | inactive | inactive | inactive | inactive | inactive |  |  |  | 
4 | Nc1ncn([C@@H]2O[C@H](CO)[C@@H](O)[C@H]2O)c(=O)n1 | inactive | inactive |  |  | 1.31% (inactive) |  |  | inactive | inactive |  | inactive |  |  | inactive |  |  | inactive | inactive | inactive | 
5 | COc1ccc(CCN(C)CCCC(C#N)(c2cc(OC)c(OC)c(OC)c2)C(C)C)cc1OC (configuration not stated) | inactive | inactive | inactive | inactive | 3% (inactive) | inactive | -13.6% | inactive | inactive | inactive | inactive | inactive | inactive | inactive |  |  |  |  |  | 
6 | CN(C(=O)CCCOc1ccc2[nH]c(=O)ccc2c1)C1CCCCC1 | inactive | inactive |  |  | 1.44% (inactive) |  |  |  | inactive | inactive | inactive | inactive | inactive | inactive |  | inactive | inactive |  |  | inactive
7 | COCCc1ccc(OCC(O)CNC(C)C)cc1 (configuration not stated) | inactive | inactive | inactive | inactive |  | inactive | -2.79% | inactive | inactive | inactive | inactive | inactive | inactive | inactive |  | inactive |  |  |  | 
8 | CN(C)[C@@H]1C(=O)C(C(N)=O)=C(O)[C@@]2(O)C(=O)C3=C(O)c4c(O)ccc(Cl)c4[C@@H](O)[C@H]3C[C@@H]12 | inactive | inactive | inactive | inactive |  | inactive | 4.27% | inactive |  |  |  |  | inactive | inactive | inactive | inactive |  |  |  | 
9 | C[C@@H](O)[C@H]1C(=O)N2C(C(=O)O)=C(SCCN=CN)C[C@H]12 | inactive | inactive | inactive | inactive |  | inactive | -3.32% | inactive |  |  |  |  |  | inactive | inactive | inactive |  |  |  | 
10 | CC(=O)OC(C)C[N+](C)(C)C (configuration not stated) | inactive | inactive | inactive | inactive |  | inactive | 2.56% | inactive | inactive | inactive | inactive | inactive | inactive | inactive | inactive | inactive |  |  |  | 
11 | COc1ccc(CN(CCN(C)C)c2ccccn2)cc1 | inactive | inactive | inactive |  | 1.25% (inactive) | inactive | 0.301% | inactive | inactive | inactive | inactive |  | inactive | inactive | inactive |  |  |  |  | inactive
12 | CCN(CC)CC(=O)Nc1c(C)cccc1C | inactive | inactive |  | inactive | 1.5% (inactive) | inactive | -7.11% | inactive | inactive | inactive | inactive | inactive |  |  |  | inactive |  |  |  | 
13 | CCc1c(C)[nH]c2c1C(=O)C(CN1CCOCC1)CC2 (configuration not stated) | inactive | 14.1 µM (active) | inactive | inactive | 0.75% (inactive) | inactive | 1.73% | inactive | inactive | inactive | inactive | inactive | inactive | inactive | inactive | inactive |  |  |  | 
14 | CNC1(C)C2CCC(C2)C1(C)C (configuration not stated) | inactive | inactive | inactive |  | 0.375% (inactive) | inactive | 3.39% | inactive | inactive | inactive | inactive | inactive | inactive | inactive | inactive | inactive |  |  |  | 
15 | C=CCc1ccccc1OCC(O)CNC(C)C (configuration not stated) | inactive | inactive | inactive | inactive | 0.312% (inactive) | inactive | -7.73% | inactive | inactive | inactive | inactive | inactive | inactive | inactive |  |  |  |  |  | 
16 | C[C@]12CCC(=O)C=C1CC[C@@H]1[C@@H]2C(=O)C[C@@]2(C)[C@H]1CC[C@]2(O)C(=O)CO | inactive | inactive | inactive |  | -0.125% (inactive) | inactive | 8.98% | inactive | inactive | inactive | inactive | inactive |  | inactive | inactive | inactive |  |  | inactive | 
17 | CN=C(NC#N)NCCSCc1nc[nH]c1C | inactive | inactive |  | inactive | 1.12% (inactive) |  |  | inactive | inactive | inactive | inactive | inactive | inactive | inactive | inactive | inactive |  | inactive | inactive | inactive
